According to PubChem BioAssay (EPA / NIEHS):
The source holds several records for some structures; these can differ, active in one and inactive in another. Active and inactive are the calls of the source. How the source made its calls: active means hit-call score of the fitted dose curve at least 0.9, where 1 is the maximum; inactive means score below 0.9.

Assay: ATG_M_61_CIS: Attagene CIS-FACTORIAL HepG2 Assay for M61 Transcription Factor (Internal Marker) (AID 2282937)
Conditions: HepG2 Attagene CIS-FACTORIAL M61 internal marker reporter; actives raise or lower the signal
In short: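 Endogenous transcription factor activity in HepG2 is read through transiently transfected cis-element reporter units. After 24 h dosing, RNA undergoes reverse transcription, PCR and primer extension with 6-FAM before capillary electrophoresis; DMSO-referenced bidirectional fit.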

SMILES	outcome
Cc1ccc(S(=O)(=O)O)c(C)c1	inactive
NCC(F)(F)C(F)(F)C(F)(F)C(F)(F)C(F)(F)C(F)(F)C(F)(F)F	inactive
O=[N+]([O-])c1ccc(O)cc1	inactive
CC(C)(C)c1cccc(C(C)(C)C)c1O	inactive
CCCCCCCC(=O)O	inactive
CCCCC[C@H](O)CC(=O)CCc1ccc(O)c(OC)c1	inactive
CCc1ccc(CCOc2ccc(CC3SC(=O)NC3=O)cc2)nc1 (stereo unspecified)	inactive
CC(O)C(=O)O (stereo unspecified)	inactive
CC(C)CCCCCCOC(=O)CCCCC(=O)OCCCCCCC(C)C	inactive
O=C1OC2(c3ccccc31)c1cc(Br)c(O)c(Br)c1Oc1c2cc(Br)c(O)c1Br	inactive
COCC(C)O (stereo unspecified)	inactive
CCCCCCCCCCCCCCCS(=O)(=O)Oc1ccccc1	inactive
Cc1cc(C)c(O)c(C)c1	inactive
C#C[C@]1(O)CC[C@H]2[C@@H]3CCC4=CC(=O)CC[C@@H]4[C@H]3CC[C@@]21C	inactive
CC(C)(C)c1ccc(O)c(C(C)(C)C)c1	inactive
Oc1cccc(O)c1	inactive
CC[C@H](C)[C@@H](C(=O)O)n1sc2ccccc2c1=O	inactive

Assay: ATG_EGR_CIS: Attagene CIS-FACTORIAL HepG2 Assay for human Early Growth Response 1 (EGR1) (AID 2282938)
Conditions: HepG2 Attagene CIS-FACTORIAL EGR reporter mRNA; actives raise or lower the signal
In short: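 Activity is taken as induction or loss of reporter mRNA versus DMSO, fitted bidirectionally. Transcripts from cis-regulated reporter units in transiently transfected HepG2 were measured after 24 h by RT-PCR with capillary electrophoresis.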

SMILES	outcome	AC50
CCCCC(CC)COC(=O)CCCCC(=O)OCc1ccccc1 (stereo unspecified)	inactive	–
FC(F)(I)C(F)(F)C(F)(F)C(F)(F)C(F)(F)C(F)(F)I	–	16.4 µM (active)
Cc1oc(-c2ccccc2)nc1CCOc1ccc(C[C@H](Nc2ccccc2C(=O)c2ccccc2)C(=O)O)cc1	–	17.1 µM (active)
CN1CCC[C@H]1c1cccnc1	inactive	–
COCC(C)OCC(C)O (stereo unspecified)	inactive	–
CN1CCN(c2ccccc2/C=C2\SCCN(c3ccc(Cl)c(Cl)c3)C2=O)CC1	inactive	–
CC(C)(C)CC(C)(C)c1ccc(O)c(-n2nc3ccccc3n2)c1	inactive	–
C[C@@H]1C[C@H]2[C@@H]3CCC4=CC(=O)C=C[C@]4(C)[C@@]3(F)[C@@H](O)C[C@]2(C)[C@@]1(O)C(=O)COP(=O)(O)O	inactive	–
CCc1nn(C2CCCCC2)c2cc(C3(C#N)CCC(C(=O)O)CC3)ccc12 (stereo unspecified)	inactive	–
N#C[C@@H]1CC(F)(F)CN1C(=O)CNC1CC2CCC(C1)N2c1ncccn1 (stereo partly specified)	inactive	–
CCCCCCCCC(=O)O	inactive	–
NC(=O)N(O)[C@@H]1C=C[C@H](Oc2cccc(Oc3ccc(F)cc3)c2)C1	–	33 µM (active)
CC(=O)CC(C)(C)O	inactive	–
CCCCCCCCCCCCCC[N+](C)(C)C	inactive	11.1 µM (active)
CC(=O)NC1(c2cccc(F)c2)CCN(CC[C@@]2(c3ccc(Cl)c(Cl)c3)CN(c3ccccc3)C(=O)CO2)CC1	–	28.5 µM (active)
CCCCCCCCCCCCc1ccccc1S(=O)(=O)O	inactive	–
Cc1cc(CCN2CCN(c3nsc4ccccc34)CC2)cc2c1NC(=O)CC2(C)C	–	4.06 µM (active)
CCCCCCC(=O)O	inactive	–

SMILES	outcome	AC50
OC1CCC(C2CCCCC2)CC1 (stereo unspecified)	inactive	–
Cc1ccc(S(=O)(=O)O)c(C)c1	inactive	–
NCC(F)(F)C(F)(F)C(F)(F)C(F)(F)C(F)(F)C(F)(F)C(F)(F)F	inactive	–
O=[N+]([O-])c1ccc(O)cc1	inactive	–
CC(C)(C)c1cccc(C(C)(C)C)c1O	inactive	–
CCCCCCCC(=O)O	inactive	–
CCCCC[C@H](O)CC(=O)CCc1ccc(O)c(OC)c1	inactive	–
CCc1ccc(CCOc2ccc(CC3SC(=O)NC3=O)cc2)nc1 (stereo unspecified)	inactive	–
CC(O)C(=O)O (stereo unspecified)	inactive	–
CC(C)CCCCCCOC(=O)CCCCC(=O)OCCCCCCC(C)C	inactive	–
O=C1OC2(c3ccccc31)c1cc(Br)c(O)c(Br)c1Oc1c2cc(Br)c(O)c1Br	inactive	62.3 µM (active)
COCC(C)O (stereo unspecified)	inactive	–
CCCCCCCCCCCCCCCS(=O)(=O)Oc1ccccc1	inactive	–
Cc1cc(C)c(O)c(C)c1	inactive	–
C#C[C@]1(O)CC[C@H]2[C@@H]3CCC4=CC(=O)CC[C@@H]4[C@H]3CC[C@@]21C	inactive	–
CC(C)(C)c1ccc(O)c(C(C)(C)C)c1	inactive	–
Oc1cccc(O)c1	inactive	–
CC[C@H](C)[C@@H](C(=O)O)n1sc2ccccc2c1=O	inactive	–

Assay: ATG_M_19_CIS: Attagene CIS-FACTORIAL HepG2 Assay for M19 Transcription Factor (Internal Marker) (AID 2282939)
Conditions: HepG2 Attagene CIS-FACTORIAL M19 internal marker reporter; actives raise or lower the signal
In short: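 Transfect HepG2 with MRTU reporter library → dose chemical, 24 h → isolate total RNA, reverse-transcribe with oligo(dT) → PCR, 6-FAM label, HpaI cut (2 h, 37 C) → capillary electrophoresis. Bidirectional fit vs DMSO.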

SMILES	outcome
CCCCC(CC)COC(=O)CCCCC(=O)OCc1ccccc1 (stereo unspecified)	inactive
FC(F)(I)C(F)(F)C(F)(F)C(F)(F)C(F)(F)C(F)(F)I	inactive
Cc1oc(-c2ccccc2)nc1CCOc1ccc(C[C@H](Nc2ccccc2C(=O)c2ccccc2)C(=O)O)cc1	inactive
CN1CCC[C@H]1c1cccnc1	inactive
COCC(C)OCC(C)O (stereo unspecified)	inactive
CN1CCN(c2ccccc2/C=C2\SCCN(c3ccc(Cl)c(Cl)c3)C2=O)CC1	inactive
CC(C)(C)CC(C)(C)c1ccc(O)c(-n2nc3ccccc3n2)c1	inactive
C[C@@H]1C[C@H]2[C@@H]3CCC4=CC(=O)C=C[C@]4(C)[C@@]3(F)[C@@H](O)C[C@]2(C)[C@@]1(O)C(=O)COP(=O)(O)O	inactive
CCc1nn(C2CCCCC2)c2cc(C3(C#N)CCC(C(=O)O)CC3)ccc12 (stereo unspecified)	inactive
N#C[C@@H]1CC(F)(F)CN1C(=O)CNC1CC2CCC(C1)N2c1ncccn1 (stereo partly specified)	inactive
CCCCCCCCC(=O)O	inactive
NC(=O)N(O)[C@@H]1C=C[C@H](Oc2cccc(Oc3ccc(F)cc3)c2)C1	inactive
CC(=O)CC(C)(C)O	inactive
CCCCCCCCCCCCCC[N+](C)(C)C	inactive
CC(=O)NC1(c2cccc(F)c2)CCN(CC[C@@]2(c3ccc(Cl)c(Cl)c3)CN(c3ccccc3)C(=O)CO2)CC1	inactive
CCCCCCCCCCCCc1ccccc1S(=O)(=O)O	inactive
Cc1cc(CCN2CCN(c3nsc4ccccc34)CC2)cc2c1NC(=O)CC2(C)C	inactive
CCCCCCC(=O)O	inactive

SMILES	outcome
OC1CCC(C2CCCCC2)CC1 (stereo unspecified)	inactive
Cc1ccc(S(=O)(=O)O)c(C)c1	inactive
NCC(F)(F)C(F)(F)C(F)(F)C(F)(F)C(F)(F)C(F)(F)C(F)(F)F	inactive
O=[N+]([O-])c1ccc(O)cc1	inactive
CC(C)(C)c1cccc(C(C)(C)C)c1O	inactive
CCCCCCCC(=O)O	inactive
CCCCC[C@H](O)CC(=O)CCc1ccc(O)c(OC)c1	inactive
CCc1ccc(CCOc2ccc(CC3SC(=O)NC3=O)cc2)nc1 (stereo unspecified)	inactive
CC(O)C(=O)O (stereo unspecified)	inactive
CC(C)CCCCCCOC(=O)CCCCC(=O)OCCCCCCC(C)C	inactive
O=C1OC2(c3ccccc31)c1cc(Br)c(O)c(Br)c1Oc1c2cc(Br)c(O)c1Br	inactive
COCC(C)O (stereo unspecified)	inactive
CCCCCCCCCCCCCCCS(=O)(=O)Oc1ccccc1	inactive
Cc1cc(C)c(O)c(C)c1	inactive
C#C[C@]1(O)CC[C@H]2[C@@H]3CCC4=CC(=O)CC[C@@H]4[C@H]3CC[C@@]21C	inactive
CC(C)(C)c1ccc(O)c(C(C)(C)C)c1	inactive
Oc1cccc(O)c1	inactive
CC[C@H](C)[C@@H](C(=O)O)n1sc2ccccc2c1=O	inactive
